Reference: ChEMBL document CHEMBL2218924, “A broad activity screen in support of a chemogenomic map for kinase signalling research and drug discovery” (Biochem J, 2013)

biological target: T1, Serine/threonine-protein kinase ULK2 (Homo sapiens) (UniProt Q8IYT8); conditions: at 10 µM
T1 sequence (whole entry): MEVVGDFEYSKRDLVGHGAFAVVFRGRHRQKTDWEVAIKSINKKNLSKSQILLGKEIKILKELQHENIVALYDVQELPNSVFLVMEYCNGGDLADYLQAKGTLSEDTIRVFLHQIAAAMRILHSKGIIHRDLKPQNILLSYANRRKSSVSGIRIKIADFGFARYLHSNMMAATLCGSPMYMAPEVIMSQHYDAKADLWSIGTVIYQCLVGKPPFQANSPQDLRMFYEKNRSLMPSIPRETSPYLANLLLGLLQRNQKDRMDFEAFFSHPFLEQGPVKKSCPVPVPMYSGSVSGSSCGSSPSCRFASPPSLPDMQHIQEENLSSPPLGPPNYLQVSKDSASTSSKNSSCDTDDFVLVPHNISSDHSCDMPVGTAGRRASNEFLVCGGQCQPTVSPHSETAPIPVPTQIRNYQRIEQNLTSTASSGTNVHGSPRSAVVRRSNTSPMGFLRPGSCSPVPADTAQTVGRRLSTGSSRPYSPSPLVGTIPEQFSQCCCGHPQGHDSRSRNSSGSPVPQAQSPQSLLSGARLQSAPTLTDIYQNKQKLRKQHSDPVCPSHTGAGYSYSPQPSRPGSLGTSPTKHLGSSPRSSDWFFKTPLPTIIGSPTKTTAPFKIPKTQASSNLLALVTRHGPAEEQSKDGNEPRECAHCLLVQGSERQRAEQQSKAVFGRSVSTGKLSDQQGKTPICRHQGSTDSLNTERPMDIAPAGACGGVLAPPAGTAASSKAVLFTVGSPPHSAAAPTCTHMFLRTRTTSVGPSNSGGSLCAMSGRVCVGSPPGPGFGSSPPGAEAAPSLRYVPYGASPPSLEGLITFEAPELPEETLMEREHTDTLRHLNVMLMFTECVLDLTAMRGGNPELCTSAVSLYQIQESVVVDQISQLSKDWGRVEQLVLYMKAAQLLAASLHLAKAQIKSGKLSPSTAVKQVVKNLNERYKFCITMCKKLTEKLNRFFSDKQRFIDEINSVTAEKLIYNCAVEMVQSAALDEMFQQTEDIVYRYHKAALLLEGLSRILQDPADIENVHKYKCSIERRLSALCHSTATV

| Structure (SMILES) | residual activity |
| --- | --- |
| O=Nc1c(-c2c(O)[nH]c3ccccc23)[nH]c2ccccc12 | 59% |
| Cc1cncc2cccc(S(=O)(=O)N3CCCN(C(=O)CN)C[C@H]3C)c12 | 47% |
| COc1cc2ncnc(N3CCN(C(=O)Nc4ccc(Oc5ccccc5)cc4)CC3)c2cc1OC | 100% |
| O=C1Nc2ccccc2/C1=C1/Nc2ccccc2/C1=N\OCCC(O)CO (stereo not given) | 74% |
| Oc1c2ccccc2c2c3c(cccc13)N=N2 | 45% |
| COc1cccc(-c2cc(=O)c3ccccc3o2)c1N | 108% |
| Cc1cccc(-c2[nH]c(C(C)(C)C)nc2-c2ccc3c(c2)OCO3)n1 | 94% |
| CNc1cc2c(Nc3cccc(Br)c3)ncnc2cn1 | 95% |
| O=[N+]([O-])c1ccc(-c2nc(-c3ccc(F)cc3)c(-c3ccncc3)[nH]2)cc1 | 106% |
| O=C(O)c1ccc2c3c1cccc3c(=O)n1c3ccccc3nc21 | 48% |
| Cn1nc2c3c(cccc31)C(=O)c1ccccc1-2 | 104% |
| CCN(CC)C(=O)c1ccc(Nc2nc(OCC3CCCCC3)c3nc[nH]c3n2)cc1 | 35% |
| CO[C@H]1C[C@@H]2CC[C@@H](C)[C@@](O)(O2)C(=O)C(=O)N2CCCC[C@H]2C(=O)O[C@H]([C@H](C)C[C@@H]2CC[C@@H](O)[C@H](OC)C2)CC(=O)[C@H](C)/C=C(\C)[C@@H](O)[C@@H](OC)C(=O)[C@H](C)C[C@H](C)/C=C/C=C/C=C/1C | 98% |
| COc1cc2ncnc(Nc3ccc(O)c(Br)c3)c2cc1OC | 76% |
| COc1cc2ncnc(Nc3ccc(NC(=O)c4ccccc4)cc3)c2cc1OC | 104% |
